Assay [1] is described as follows: qHTS assay to identify small molecule agonists of the peroxisome proliferator-activated receptor delta (PPARd) signaling pathway - cell viability counter screen (AID 743211). Further: nearly all actives have a fitted effect of over 55% in size. Further: potency means the concentration at half of the fitted maximal effect. A digest of the protocol:
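Tox21 library compounds, delivered in DMSO, were incubated 17 h with PPARd-bla HEK293H cells; cytotoxicity was taken from CellTiter-Glo luminescence read 30 min after reagent addition.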

Assay [2] is described as follows: qHTS assay to identify small molecule antagonists of the peroxisome proliferator-activated receptor delta (PPARd) signaling pathway - cell viability counter screen (AID 743213). Further: nearly all actives have a fitted effect of over 50% in size. Further: potency means the concentration at half of the fitted maximal effect. A digest of the protocol:
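Same-well viability: cells pre-incubated 5 h, dosed with compound plus 300 nM L165041, kept 17 h at 37 C, FRET substrate 2 h RT, then CellTiter-Glo 30 min RT and luminescence.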
(Quantitative high-throughput screening tests each substance at several concentrations.)

The nature of assay [3]: qHTS assay to identify small molecule agonists of the farnesoid-X-receptor (FXR) signaling pathway - cell viability counter screen (AID 743218). Further: nearly all actives have a fitted effect of over 45% in size. Further: potency means the concentration at half of the fitted maximal effect. A digest of the protocol: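 Quantitative HTS counter screen measuring ATP-based viability via CellTiter-Glo luminescence in HEK 293T cells carrying a UAS-driven beta-lactamase reporter, after 16 h compound exposure at 37 C.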
The nature of assay [4]: qHTS assay to identify small molecule antagonists of the farnesoid-X-receptor (FXR) signaling pathway - cell viability counter screen (AID 743221; active means well fitted cell-killing curve with a large enough effect in the repeat runs, not every such curve was filed as active; further: nearly all actives have a fitted effect of over 50% in size). A digest of the protocol: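 Cytotoxicity is taken from ATP luminescence (CellTiter-Glo, 30 min, room temperature) in FXR-bla HEK 293T cells previously incubated 16 h at 37 C with compound and chenodeoxycholic acid at 50 uM final.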

Assay [5] concerns the target Vitamin D3 receptor (Homo sapiens) (UniProt P11473). The assay is described as follows: qHTS assay to identify small molecule agonists of the vitamin D receptor (VDR) signaling pathway (AID 743222; calls by dose curve; further: potency means the concentration at half of the fitted maximal effect). A digest of the protocol: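 Tox21 cell reporter format: VDR-bla line, 16 h compound exposure in 5% CO2 at 37C, then fluorescence intensity after 2 h with LiveBLAzer B/G FRET substrate.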

Assay [6] has the same target. As to the kind of experiment: qHTS assay to identify small molecule antagonists of the vitamin D receptor (VDR) signaling pathway (AID 743223; active means well fitted inhibition curve with a large enough effect in the signal ratio in the repeat runs, not every such curve was filed as active; the % refers to the signal ratio). A digest of the protocol: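 Quantitative HTS in VDR-bla reporter cells stimulated with 1alpha,25-dihydroxyvitamin D3, 3 nM final. Compound exposure 16 h, 37C, 5% CO2. Read-out: beta-lactamase FRET substrate fluorescence, 2 h RT.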

The target of assay [7] is Bile acid receptor (Homo sapiens) (UniProt Q96RI1). As to the kind of experiment: qHTS assay to identify small molecule agonists of the farnesoid-X-receptor (FXR) signaling pathway (AID 743220; active means well fitted activation curve with a large enough effect in the signal ratio in the repeat runs, not every such curve was filed as active; the % refers to the signal ratio). A digest of the protocol: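 FXR-UAS-bla HEK 293T cells carrying a UAS-driven beta-lactamase reporter were plated for 5 h at 37C/5% CO2, then exposed to DMSO-dissolved Tox21 10K compounds for 16 h at 37C. A LiveBLAzer B/G FRET substrate was loaded for 2 h at room temperature before fluorescence reading.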

For assay [8] the target is unchanged. As to the kind of experiment: qHTS assay to identify small molecule antagonists of the farnesoid-X-receptor (FXR) signaling pathway (AID 743217; active means well fitted inhibition curve with a large enough effect in the signal ratio in the repeat runs, not every such curve was filed as active; the % refers to the signal ratio; further: potency means the concentration at half of the fitted maximal effect). A digest of the protocol: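 Test compounds are pin-transferred onto FXR-bla HEK 293T cells, then chenodeoxycholic acid is added at 50 uM final. After 16 h at 37 °C, LiveBLAzer B/G substrate is applied for 2 h at room temperature and fluorescence read.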

Assay [9] has as its target Peroxisome proliferator-activated receptor delta (Homo sapiens) (UniProt Q03181). The assay is described as follows: qHTS assay to identify small molecule agonists of the peroxisome proliferator-activated receptor delta (PPARd) signaling pathway (AID 743212; calls by dose curve). A digest of the protocol: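 Tox21 library screened in GeneBLAzer PPARd UAS-bla HEK293H cells. After compound treatment at 37 C, a FRET-based beta-lactamase substrate was applied for 2 h and fluorescence recorded.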

Assay [10] shares this target. The assay is described as follows: qHTS assay to identify small molecule antagonists of the peroxisome proliferator-activated receptor delta (PPARd) signaling pathway (AID 743215; active means well fitted inhibition curve with a large enough effect in the signal ratio in the repeat runs, not every such curve was filed as active; the % refers to the signal ratio;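 further: cells stimulated with agonist L165041 at 300 nM final during compound exposure; series mostly up to about 62 µM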). A digest of the protocol:
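Here, a reporter line (HEK293H, beta-lactamase under a UAS) measures PPARd signaling. Compounds are tested against agonist L165041 at 300 nM final concentration over 17 h at 37 C, with fluorescence read after substrate.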

Each structure is given as a SMILES string. Inconclusive results are not listed. Unmarked numbers belong to inactive results. The source made the active and inactive calls. Unless noted, the call rests on the fitted dose curve; in most records, active means well fitted curve in the direction sought with a large enough effect in the repeat runs; inconclusive means weak or mixed curves; inactive means no such curve, though single readings can be large; an effect the other way counts as inactive or inconclusive.
On the % scale 0 is the no-effect control and ±100 the full control effect.

Bile acid receptor (Homo sapiens), sequence (Q96RI1 whole entry, looked up): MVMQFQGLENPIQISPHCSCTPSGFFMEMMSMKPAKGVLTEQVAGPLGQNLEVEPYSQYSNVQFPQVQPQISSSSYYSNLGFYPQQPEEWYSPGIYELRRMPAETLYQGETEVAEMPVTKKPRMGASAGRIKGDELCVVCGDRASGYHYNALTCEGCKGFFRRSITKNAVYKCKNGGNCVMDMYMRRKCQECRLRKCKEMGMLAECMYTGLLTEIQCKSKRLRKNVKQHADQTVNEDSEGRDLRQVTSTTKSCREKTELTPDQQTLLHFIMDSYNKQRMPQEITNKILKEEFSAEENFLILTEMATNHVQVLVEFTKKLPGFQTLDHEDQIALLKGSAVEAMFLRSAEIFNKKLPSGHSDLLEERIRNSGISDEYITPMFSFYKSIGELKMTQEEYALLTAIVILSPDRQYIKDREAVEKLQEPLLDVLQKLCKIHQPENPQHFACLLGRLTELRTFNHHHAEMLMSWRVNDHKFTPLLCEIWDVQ
Vitamin D3 receptor (Homo sapiens), sequence (P11473 whole entry, looked up): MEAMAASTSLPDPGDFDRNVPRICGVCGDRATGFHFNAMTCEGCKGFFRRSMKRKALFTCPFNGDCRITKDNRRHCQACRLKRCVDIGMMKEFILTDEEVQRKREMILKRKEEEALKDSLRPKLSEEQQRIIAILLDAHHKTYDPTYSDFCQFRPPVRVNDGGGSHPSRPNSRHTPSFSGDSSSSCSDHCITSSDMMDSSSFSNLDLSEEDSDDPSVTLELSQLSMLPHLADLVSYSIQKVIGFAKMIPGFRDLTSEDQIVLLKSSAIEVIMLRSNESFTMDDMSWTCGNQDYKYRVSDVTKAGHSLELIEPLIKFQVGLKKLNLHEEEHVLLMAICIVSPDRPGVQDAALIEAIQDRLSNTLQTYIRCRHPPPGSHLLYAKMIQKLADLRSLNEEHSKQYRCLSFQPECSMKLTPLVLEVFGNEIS
Peroxisome proliferator-activated receptor delta (Homo sapiens), sequence (Q03181 whole entry, looked up): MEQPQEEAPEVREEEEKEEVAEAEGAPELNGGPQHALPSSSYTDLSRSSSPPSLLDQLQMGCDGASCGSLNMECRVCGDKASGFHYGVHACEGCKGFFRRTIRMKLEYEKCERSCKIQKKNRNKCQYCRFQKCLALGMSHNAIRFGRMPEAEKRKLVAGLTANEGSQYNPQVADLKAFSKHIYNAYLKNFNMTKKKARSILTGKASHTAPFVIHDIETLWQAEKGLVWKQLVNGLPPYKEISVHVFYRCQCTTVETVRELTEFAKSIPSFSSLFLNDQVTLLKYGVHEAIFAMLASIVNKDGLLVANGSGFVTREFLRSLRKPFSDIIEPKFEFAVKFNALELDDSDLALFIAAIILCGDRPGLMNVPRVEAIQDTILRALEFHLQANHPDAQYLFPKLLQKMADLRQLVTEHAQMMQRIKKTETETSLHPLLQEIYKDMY

For `CCOC(=O)Cc1cccc2ccccc12`, the Potency result in [1], in assay [2], in [3], in assay [4] and in [5] was “inactive” throughout. Further, the outcome in assay [6] was inactive.
Regarding `CN(C)c1ccc(/C=C/c2ccc([N+](=O)[O-])cc2)cc1`, the activity change, negative = cytotoxicity was -8.61% [at 5.95 µM] in assay [1] and -0.888% [at 5.95 µM] in assay [4]. The viability change, negative = cytotoxic in assay [2] was 1.68% [at 6.26 µM]; in assay [3] it was -8.77% [at 5.95 µM]. For the same molecule, the activation in assay [7] is -3.79% [at 5.95 µM]. Further, the activity change, negative = inhibition in assay [6] was -22.2% [at 6.95 µM].
With `COCCCN1CCC(NC(=O)c2cc(Cl)c(N)c3c2OCC3)CC1`, the Potency result in assay [1], in assay [2], in assay [3], in [4] and in assay [5] was “inactive” in each case. The result in assay [6] was inactive.
Take `CCOC(=O)COC(=O)c1cc(Oc2ccc(C(F)(F)F)cc2Cl)ccc1[N+](=O)[O-]`: the Potency result in assay [1], in assay [2], in assay [8], in assay [3], in assay [4] and in assay [5] was “inactive” throughout. Besides, in assay [6], the outcome was inactive.
As to `CN(C)CCN(Cc1ccsc1)c1ccccn1`, the Potency entry in assay [1], in [2], in [3], in assay [4] and in assay [5] was “inactive” each time.
Turning to `CCN(CC)c1ccc2c(-c3ccccc3C(=O)O)c3ccc(=[N+](CC)CC)cc-3oc2c1`, the Potency result in assay [1], in assay [2], in assay [8], in assay [4] and in assay [5] was “inactive” throughout.
On to `CC1=CCCC(C)(C)C12CCC(C)O2` (stereo not drawn), for which the Potency entry in assay [1], in assay [2], in [8] and in assay [7] was “inactive” each time.
Take `COC(=O)C1=C(C)NC(COC(N)=O)=C(C(=O)OC(C)C)C1c1cccc(Cl)c1Cl` (stereo not drawn): the Potency result in [1], in assay [2], in [3] and in assay [4] was “inactive” in each case. Further, the Potency in assay [5] is 29.8 µM (active).
Turning to `COC(=O)c1ccc(I)cc1S(=O)(=O)NC(=O)Nc1nc(C)nc(OC)n1`, the Potency result in assay [1], in assay [2], in [3], in assay [4] and in assay [5] was “inactive” throughout. For the same molecule, the molecule was called inactive in assay [6].
As to `CCC(CC)Nc1ccc(C)c(C)c1`, the Potency result in assay [1], in assay [2], in assay [3] and in [4] was “inactive” throughout.
Consider `N=c1ccn2c(n1)O[C@H]1[C@H](O)[C@@H](CO)O[C@H]12`, for which the Potency result in [1], in assay [2], in [3], in assay [4] and in assay [5] was “inactive” throughout. In addition, the molecule was called inactive in assay [6].
As to `O=C(O)c1ccco1`, the Potency result in assay [1], in [2], in assay [3], in assay [4] and in assay [5] was “inactive” throughout. The result in assay [6] was inactive.
Regarding `CC(=O)NO`, the Potency entry in assay [1], in assay [2], in assay [3], in [4] and in [5] was “inactive” each time. In assay [6], the call was inactive.
Regarding `CC[N+](C)(CC)CCOC(=O)C(O)(c1ccccc1)C1CCCCC1` (stereo not drawn), the Potency result in [1], in assay [2], in assay [3], in assay [4] and in assay [5] was “inactive” each time. In assay [6], the result was inactive.
Regarding `CN(C)c1ccc(C(c2ccccc2)c2ccc(N(C)C)cc2)cc1`, the Potency result in assay [1], in assay [2], in assay [3], in assay [4] and in assay [5] was “inactive” in each case. For the same molecule, the call in assay [6] was inactive.
On to `O=S(=O)(Oc1ccc(Cl)cc1)c1ccccc1`, for which the Potency entry in assay [1], in assay [2], in assay [8], in assay [7], in assay [4] and in assay [5] was “inactive” throughout.
As to `CNCCCN1c2ccccc2CCc2ccccc21`, the figures for the Potency in assay [1], in assay [2] and in [3] were 26.6 µM (active), 9.44 µM (active) and 18.8 µM (active), respectively. Further, the Potency entry in [7] is “inactive”.
`CCCCc1nc2cccnc2n1Cc1ccc(-c2ccccc2-c2nnn[nH]2)cc1`: the Potency result in assay [1], in assay [2], in assay [3], in assay [4] and in assay [5] was “inactive” in each case.
In the case of `NCc1ccccc1Sc1ccccc1CO`, the Potency result in [1], in [2], in [3], in [4] and in assay [5] was “inactive” each time. Also, the molecule was classed as inactive in assay [6].
Consider `CC(=O)[O][Al][O]C(C)=O`, for which the Potency result in assay [1], in assay [2], in assay [3] and in assay [4] was “inactive” throughout.
Consider `O=P(O)(OCc1ccccc1)OCc1ccccc1`, for which the Potency result in [1], in assay [2], in [3], in assay [7], in [4] and in assay [5] was “inactive” throughout. In assay [6], the outcome was inactive.
Consider `CCCCCCOC(=O)NC(=N)c1ccc(NCc2nc3cc(C(=O)N(CCC(=O)OCC)c4ccccn4)ccc3n2C)cc1`, for which the Potency in [1] is 21.1 µM (active); in assay [2] it was 23.7 µM (active); in assay [3], 26.6 µM (active). Further, the Potency result in assay [7] is “inactive”. Also, the molecule was called inactive in assay [6].
In the case of `Cc1cccc(Nc2ccccc2)c1`, the Potency entry in assay [1], in assay [2], in assay [8], in assay [3], in [7] and in assay [5] was “inactive” throughout. Moreover, the molecule was classed as inactive in [6].
For the molecule `O=C1c2ccccc2S(=O)(=O)N1CCCCN1CCN(c2ncccn2)CC1`, the Potency result in assay [1], in assay [2], in assay [3] and in assay [4] was “inactive” throughout.
As for `CC(=O)[O][Al]`, the Potency entry in assay [1], in assay [2], in assay [3] and in assay [4] was “inactive” each time.
Turning to `COc1cc2nc(Cl)nc(N)c2cc1OC`, the Potency entry in [1], in [2], in assay [3], in assay [4] and in assay [5] was “inactive” in each case. The molecule was called inactive in [6].
As to `Cc1ccccc1S(=O)(=O)O`, the Potency result in assay [1], in assay [2], in assay [3] and in [4] was “inactive” in each case.
For the molecule `CCCCc1ncc(/C=C(\Cc2cccs2)C(=O)O)n1Cc1ccc(C(=O)O)cc1`, the Potency entry in assay [1], in [2], in assay [3] and in assay [4] was “inactive” each time. Besides, in assay [6], the outcome was inactive.
For the molecule `CNCCCCOc1ccccc1Cc1ccccc1`, the Potency in assay [1] was 26.6 µM (active); in assay [2], 13.3 µM (active). The Potency entry in assay [7] and in [5] was “inactive” each time.
For the molecule `CCCCC(=O)OCC(=O)[C@H]1[C@H](C)C[C@H]2[C@@H]3C[C@H](F)C4=CC(=O)C=C[C@]4(C)[C@@]3(F)[C@@H](O)C[C@@]21C`, the Potency result in assay [1], in [2], in assay [3], in assay [4] and in assay [5] was “inactive” each time. The call in [6] was inactive.
With `Cc1oc2c(NC(=O)c3c(Cl)cccc3Cl)cccc2c1C(C)(C)O`, the Potency result in assay [9], in assay [10], in assay [7] and in assay [4] was “inactive” throughout. The Potency in [8] was 38.9 µM (active); in assay [3], 21.9 µM (active). The molecule was classed as inactive in [6].
